The values below come from PubChem BioAssay (NCATS).

Records with an inconclusive call do not appear. Active and inactive are the calls of the source. Unless noted, calls come from the whole dose curve; as a rule, active = well fitted curve in the direction sought with a large enough effect; inconclusive = small, poorly fitted or top-dose-only effect, or another doubt; inactive = no such curve, though single readings can be large; an effect the other way counts as inactive or inconclusive.

A short description of assay [1]: Validation of Assay for Modulators of Lamin A Splicing (AID 1459; active = well fitted curve in the direction sought with a large enough effect in the signal ratio; the % refers to the signal ratio;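 note: cells exposed to compound for two days before reading; 0% is about no effect; ratio rise marks activators and ratio drop marks inhibitors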). Summed up:
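Splicing correction is reported by an EGFP-containing lamin A minigene in stably transfected S3 HeLa cells, while DsRed2 controls for viability and nonspecific signal. Cells are exposed to compounds for 48 hrs before the GFP over RFP ratio is taken.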

Assay [2] can be described thus: Counterscreen for APE1 Inhibitors: Fluorescent Dye Displacement Validation Assay (AID 1707).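 Note: plate controls were ThO with dsDNA and no compound for no effect and ThO without dsDNA for full effect.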 Summed up: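 Counterscreen flags promiscuous DNA binders: compounds displacing ThO from duplex DNA (abasic THF site, 50 nM) reduce 540 nm emission (480 nm excitation). ThO 250 nM final; Tris-HCl pH 7.5 with NaCl, MgCl2 and Tween-20.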
In assay [3] the target is Endonuclease 4 (Escherichia coli (strain K12)) (UniProt P0A6C1). Description: Counterscreen for APE1 Inhibitors: qHTS Validation Assay for Inhibitors of Endonuclease IV (AID 1708). Note: % is set by controls: 0 for no effect and ±100 for the full control effect. The essentials: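 Conditions: 2 nM enzyme, 50 nM TAMRA/BHQ-2 substrate, pH 7.5 Tris buffer with 2 mM MgCl2, RT. Compound preincubation 15 min; readout three fluorescence reads 60 s apart, third-minus-first.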

Assay [4] can be described thus: qHTS for differential inhibitors of proliferation of Plasmodium falciparum line D10 (AID 1877).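 For activity change, negative = inhibition: plate controls were vehicle wells for no effect and reference inhibitor wells for full effect.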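 Note: parasites grown with compound for 72 h before DNA staining.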 Note: potency is the fitted concentration of half-maximal effect. Background: Quantitative high-throughput screening tests each substance at several concentrations.
The target of assay [5] is ATP-dependent DNA helicase Q1 (Homo sapiens) (UniProt P46063). Description: qHTS Validation Assay for Inhibitors of RecQ-Like Dna Helicase 1 (RECQ1) (AID 2353).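 Note: plate controls were DMSO vehicle for no effect and enzyme-free control for full effect.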 Summed up:
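RECQ1T1 50 nM; forked duplex (20 bp + 30-nt ss tails) 200 nM, ATP 2 mM final; pH 8.0, 2 mM MgCl2, 2.5 ug/ml poly(dI-dC); 15 min compound preincubation; discontinuous kinetic read over 2 h at RT.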

Assay [6] is described as follows: Validation screen for inhibitors of Lassa infection (AID 463096; calls by dose curve; note: % is set by controls: 0 for no effect and ±100 for the full control effect).
The nature of assay [7]: Quantitative high throughput screen for delayed death inhibitors of the malarial parasite plastid, 96 hour incubation (AID 488745). Note: nearly all actives have a fitted effect of over 70% in size. Note: potency is the fitted concentration of half-maximal effect. Summed up: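 Readout is firefly luciferase luminescence from an integrated reporter in P. falciparum; lower signal marks inhibited growth. Cultures at 2% hematocrit and 0.1% parasitemia were treated with compound across two generations (96 h, 37 C, 5% CO2).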

Assay [8] addresses M-phase phosphoprotein 8 (Homo sapiens) (UniProt Q99549). Description: qHTS Validation Assay for Inhibitors for MPP8 Chromodomain Interactions with Methylated Histone Tails (AID 488949). Note: nearly all actives have a fitted effect of over 55% in size. Note: potency is the fitted concentration of half-maximal effect. The essentials:
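Disruption of the preformed MPP8–trimethyl-H3K9 peptide complex (both 50 nM, 30 min, RT) is measured after 30 min compound exposure, using AlphaScreen proximity beads; aurintricarboxylic acid titration serves as plate control.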

Assay [9] has as its target Transient receptor potential cation channel subfamily V member 1 (Homo sapiens) (UniProt Q8NER1). Description: HTS Assay for Compounds that Act as Enhancers of the Vanilloid Receptor 1 (AID 488979). Note: 0% is about no effect. The essentials:
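TRPV1 cells loaded with Fluo-8 calcium dye; compound added and Ca2+ signal (ex 480/em 520 nm) followed 3 min, then capsaicin at EC20 added and read 2 more min to detect enhancement.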

The target of assay [10] is Thyrotropin receptor (Homo sapiens) (UniProt P16473). Description: qHTS Assay for Antagonists of the Thyroid Stimulating Hormone Receptor (AID 488980). Note: 0% is about no effect. The essentials:
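Cells expressing human TSHR (HEK293) are dispensed in HBSS/HEPES containing 70 uM RO 20-1724, compound is added, then TSH at EC80 (4 nM final). Antibody in lysis buffer follows, 30 minutes at room temperature before HTRF detection.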

Assay [11] addresses Galactokinase (Homo sapiens) (UniProt P51570). Description: qHTS Validation Assay for Inhibitors of Human Galactokinase (GALK) (AID 493189). Note: 0% is about no effect. Summed up:
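Compounds were pin-transferred into ATP buffer, then GALK-galactose mix was added (final 5 nM enzyme, 100 uM galactose, 35 uM ATP). After 1 h at room temperature, remaining ATP was measured luminescently.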

The nature of assay [12]: Validation screen for small molecules that induce DNA re-replication in SW480 colon adenocarcinoma cells (AID 504364). Note: 0% is about no effect. Summed up: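 Image-based qHTS: compounds were incubated with SW480 cells for 48 hr, nuclei stained with Hoechst, and per-nucleus fluorescence intensity scanned to flag cells with excess DNA content.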
Assay [13] in a line: qHTS Assay for Lipid Storage Modulators (AID 1519; calls by dose curve). The note with it: Drosophila S3 cells, BODIPY lipid droplet/cell ratio, laser cytometry, cells loaded with oleic acid; for activity change, negative = inhibition: at 57.5 µM (top of the series). Summed up: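 Cells seeded at 5,000 per well were treated with compounds over a concentration series and loaded with oleic acid (400 uM, as added). Lipid droplet fluorescence (488 nm excitation, 500-530 nm channel) was read by laser-scanning cytometry and normalized to 20 uM Triacsin C.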

Assay [14] addresses DNA repair nuclease/redox regulator APEX1 (Homo sapiens) (UniProt P27695). Description: qHTS Validation Assay for Inhibitors of the Human Apurinic/apyrimidinic Endonuclease 1 (APE1) (AID 1705;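 note: TAMRA fluorescence gain over two minutes as APE1 cuts a quenched THF abasic duplex; % is set by controls: 0 for no effect and ±100 for the full control effect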). Summed up: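 Endonuclease activity of human APE1 is followed as dequenching when the enzyme incises a tetrahydrofuran abasic site in a short duplex labelled 5'-TAMRA/3'-BHQ-2 (50 nM final), after 15 min enzyme–compound preincubation at room temperature.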

Assay [15] has as its target Ferritin light chain (Equus caballus) (UniProt P02791). Description: qHTS Validation Assay for Identification of Novel General Anesthetics (AID 2323). Note: % is set by controls: 0 for no effect and ±100 for the full control effect. The essentials: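 Apoferritin from horse spleen (10 uM) was mixed with 1-aminoanthracene at 50% saturation in PBS, then compounds were added. After 10 min at room temperature, fluorescence was read (ex 380 nm, em 535 nm) and normalized to free-probe and complex controls.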

The nature of assay [16]: Primary qHTS for inhibitors of SARS-S pseudo-typed particle cell entry (AID 1479145; calls by dose curve; note: % is set by controls: 0 for no effect and ±100 for the full control effect; nearly all actives have a fitted effect of over 45% in size). The following applies: outcome: dose series up to 57.1 µM unless noted.
The nature of assay [17]: Primary qHTS for Huh7 cytotoxicity: counterscreen for inhibitors of MERS-S pseudotyped particle cell entry (AID 1479147; calls by dose curve). The note with it: outcome: dose series up to 57.1 µM unless noted.
Assay [18] can be described thus: Primary qHTS for inhibitors of MERS-S pseudo-typed particle cell entry (AID 1479149; calls by dose curve; note: % is set by controls: 0 for no effect and ±100 for the full control effect; nearly all actives have a fitted effect of over 60% in size). The following applies: outcome: dose series up to 57.1 µM unless noted.
The nature of assay [19]: Primary qHTS for Vero E6 cytotoxicity: counterscreen for inhibitors of SARS-S pseudo-typed particle cell entry (AID 1479150; calls by dose curve; note: % is set by controls: 0 for no effect and ±100 for the full control effect). The following applies: outcome: dose series up to 57.1 µM unless noted.
Where [20] appears, read: measured here: cell count channel max response.
Setting [21] is: measured here: lipid channel max response.

Chain of Ferritin light chain (Equus caballus) (P02791 2-175 limits assumed): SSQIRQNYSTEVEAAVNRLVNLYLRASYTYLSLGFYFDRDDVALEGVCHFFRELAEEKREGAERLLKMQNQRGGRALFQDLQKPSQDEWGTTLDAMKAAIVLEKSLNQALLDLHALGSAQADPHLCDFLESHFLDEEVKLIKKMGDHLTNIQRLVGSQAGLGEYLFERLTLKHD
Chain of Thyrotropin receptor (Homo sapiens) (P16473 whole entry, looked up): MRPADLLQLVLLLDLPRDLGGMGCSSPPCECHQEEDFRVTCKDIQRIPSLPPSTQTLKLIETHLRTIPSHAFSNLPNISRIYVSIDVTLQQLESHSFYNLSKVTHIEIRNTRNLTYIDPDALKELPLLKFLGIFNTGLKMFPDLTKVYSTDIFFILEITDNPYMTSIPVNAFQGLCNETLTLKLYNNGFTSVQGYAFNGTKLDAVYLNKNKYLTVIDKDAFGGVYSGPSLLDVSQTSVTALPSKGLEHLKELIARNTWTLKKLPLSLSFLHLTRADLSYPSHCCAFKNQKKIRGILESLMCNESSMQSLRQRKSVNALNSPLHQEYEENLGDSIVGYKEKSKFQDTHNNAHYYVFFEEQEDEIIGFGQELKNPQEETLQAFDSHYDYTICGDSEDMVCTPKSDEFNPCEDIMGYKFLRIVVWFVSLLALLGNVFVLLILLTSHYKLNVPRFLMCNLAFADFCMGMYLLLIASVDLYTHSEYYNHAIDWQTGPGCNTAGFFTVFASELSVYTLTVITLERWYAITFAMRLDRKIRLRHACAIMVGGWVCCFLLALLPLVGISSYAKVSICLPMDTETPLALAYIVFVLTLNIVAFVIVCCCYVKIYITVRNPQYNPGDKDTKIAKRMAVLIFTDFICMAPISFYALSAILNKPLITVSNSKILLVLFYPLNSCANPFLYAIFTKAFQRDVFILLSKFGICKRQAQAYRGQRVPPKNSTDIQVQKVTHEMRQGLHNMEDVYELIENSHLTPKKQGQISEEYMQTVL
Chain of M-phase phosphoprotein 8 (Homo sapiens) (Q99549 whole entry, looked up): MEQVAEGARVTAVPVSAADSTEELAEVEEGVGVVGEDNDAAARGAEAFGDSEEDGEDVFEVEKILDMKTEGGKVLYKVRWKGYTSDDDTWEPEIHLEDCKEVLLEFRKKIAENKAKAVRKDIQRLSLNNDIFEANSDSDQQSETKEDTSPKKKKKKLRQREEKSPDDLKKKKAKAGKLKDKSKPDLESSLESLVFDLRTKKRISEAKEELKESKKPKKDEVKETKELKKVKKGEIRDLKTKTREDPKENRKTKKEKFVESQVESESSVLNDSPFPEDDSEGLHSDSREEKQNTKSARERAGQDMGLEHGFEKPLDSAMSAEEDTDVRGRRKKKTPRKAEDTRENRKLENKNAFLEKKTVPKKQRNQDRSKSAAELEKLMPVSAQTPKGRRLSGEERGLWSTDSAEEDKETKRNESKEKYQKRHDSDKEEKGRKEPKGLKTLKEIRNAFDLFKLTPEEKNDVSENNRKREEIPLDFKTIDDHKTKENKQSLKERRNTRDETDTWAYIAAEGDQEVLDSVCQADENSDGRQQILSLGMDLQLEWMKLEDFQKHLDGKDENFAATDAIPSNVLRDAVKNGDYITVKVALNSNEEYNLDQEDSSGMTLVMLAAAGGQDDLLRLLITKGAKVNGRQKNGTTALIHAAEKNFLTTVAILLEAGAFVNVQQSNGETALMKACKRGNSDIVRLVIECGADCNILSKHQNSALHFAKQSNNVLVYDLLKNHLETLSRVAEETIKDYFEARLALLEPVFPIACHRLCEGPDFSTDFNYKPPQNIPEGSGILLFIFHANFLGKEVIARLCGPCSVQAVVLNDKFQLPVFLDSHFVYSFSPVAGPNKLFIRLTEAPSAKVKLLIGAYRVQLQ
Chain of Transient receptor potential cation channel subfamily V member 1 (Homo sapiens) (Q8NER1 whole entry, looked up): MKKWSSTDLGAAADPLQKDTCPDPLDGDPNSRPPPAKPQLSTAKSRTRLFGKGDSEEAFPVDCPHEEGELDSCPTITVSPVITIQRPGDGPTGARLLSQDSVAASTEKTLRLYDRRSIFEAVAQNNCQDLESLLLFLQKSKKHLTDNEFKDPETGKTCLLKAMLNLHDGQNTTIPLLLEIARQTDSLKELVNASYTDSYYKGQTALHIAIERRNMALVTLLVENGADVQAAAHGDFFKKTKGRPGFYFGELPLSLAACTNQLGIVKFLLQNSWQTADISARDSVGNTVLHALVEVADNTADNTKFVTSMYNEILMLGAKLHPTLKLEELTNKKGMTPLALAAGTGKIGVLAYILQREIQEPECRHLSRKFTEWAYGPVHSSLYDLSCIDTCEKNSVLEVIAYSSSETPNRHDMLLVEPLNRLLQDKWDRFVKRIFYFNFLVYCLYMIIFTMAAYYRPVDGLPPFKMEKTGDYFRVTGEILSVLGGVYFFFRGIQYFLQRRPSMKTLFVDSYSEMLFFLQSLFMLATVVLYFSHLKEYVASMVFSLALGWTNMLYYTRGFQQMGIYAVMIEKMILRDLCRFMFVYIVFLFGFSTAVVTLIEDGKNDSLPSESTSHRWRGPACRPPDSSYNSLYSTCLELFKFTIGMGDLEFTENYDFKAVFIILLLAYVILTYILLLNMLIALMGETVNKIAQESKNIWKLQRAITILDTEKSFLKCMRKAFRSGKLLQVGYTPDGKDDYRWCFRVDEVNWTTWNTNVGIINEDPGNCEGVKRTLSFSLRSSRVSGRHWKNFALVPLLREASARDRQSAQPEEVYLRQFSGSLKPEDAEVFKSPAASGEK
Chain of Galactokinase (Homo sapiens) (P51570 whole entry, looked up): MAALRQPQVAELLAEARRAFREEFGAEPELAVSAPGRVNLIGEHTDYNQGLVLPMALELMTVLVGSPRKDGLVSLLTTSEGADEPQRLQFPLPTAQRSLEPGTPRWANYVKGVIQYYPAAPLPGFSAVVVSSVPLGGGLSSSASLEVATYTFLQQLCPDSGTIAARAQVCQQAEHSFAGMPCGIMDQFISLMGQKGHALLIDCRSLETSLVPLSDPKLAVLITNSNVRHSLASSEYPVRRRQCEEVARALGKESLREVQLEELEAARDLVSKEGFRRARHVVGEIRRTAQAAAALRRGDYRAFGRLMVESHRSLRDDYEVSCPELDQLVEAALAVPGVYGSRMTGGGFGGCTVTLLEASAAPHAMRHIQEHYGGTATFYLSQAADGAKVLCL
Chain of DNA repair nuclease/redox regulator APEX1 (Homo sapiens) (P27695 whole entry, looked up): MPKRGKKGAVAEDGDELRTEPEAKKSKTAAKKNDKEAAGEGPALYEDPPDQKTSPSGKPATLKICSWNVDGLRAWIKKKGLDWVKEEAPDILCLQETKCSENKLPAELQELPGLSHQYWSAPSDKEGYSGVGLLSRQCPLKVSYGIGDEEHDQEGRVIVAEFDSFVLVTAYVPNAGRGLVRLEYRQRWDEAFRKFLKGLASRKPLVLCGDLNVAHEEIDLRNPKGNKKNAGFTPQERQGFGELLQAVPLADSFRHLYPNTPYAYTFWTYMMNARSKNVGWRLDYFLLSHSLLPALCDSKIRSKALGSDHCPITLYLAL
Chain of ATP-dependent DNA helicase Q1 (Homo sapiens) (P46063 whole entry, looked up): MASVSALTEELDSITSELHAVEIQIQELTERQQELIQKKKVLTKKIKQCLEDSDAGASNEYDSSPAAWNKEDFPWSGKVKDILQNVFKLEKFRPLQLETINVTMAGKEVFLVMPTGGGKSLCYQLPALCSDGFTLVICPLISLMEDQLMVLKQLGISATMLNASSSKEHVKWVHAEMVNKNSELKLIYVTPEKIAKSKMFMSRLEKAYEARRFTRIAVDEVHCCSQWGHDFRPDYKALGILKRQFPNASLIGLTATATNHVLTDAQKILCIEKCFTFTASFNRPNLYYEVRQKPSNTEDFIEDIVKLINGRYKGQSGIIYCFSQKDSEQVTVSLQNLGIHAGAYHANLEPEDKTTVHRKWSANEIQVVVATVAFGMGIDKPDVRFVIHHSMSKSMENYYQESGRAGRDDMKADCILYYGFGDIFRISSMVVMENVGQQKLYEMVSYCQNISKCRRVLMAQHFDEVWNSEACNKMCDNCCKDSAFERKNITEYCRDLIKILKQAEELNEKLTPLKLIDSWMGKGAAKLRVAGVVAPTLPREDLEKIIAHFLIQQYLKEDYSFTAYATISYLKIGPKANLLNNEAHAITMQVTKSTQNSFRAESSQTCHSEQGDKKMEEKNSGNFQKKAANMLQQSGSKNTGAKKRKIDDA

Consider `N#CC(=Cc1ccc(O)c(O)c1)C(N)=S`, for which the compound was called inactive in assay [1], in assay [2], in [5], in assay [9], in assay [10] and in assay [11]. In [12], the result was inactive. Besides, the Potency result in [3], in assay [4], in assay [6] and in assay [7] was “inactive” throughout. Further, the Potency in assay [8] was 44.7 µM (active).
As for `CCN1C[C@]2(C)CC[C@H](O)[C@@]34[C@@H]5C[C@@H]6[C@@H](OC)C[C@@](O)(C5[C@H]6O)[C@@H](C[C@@H]23)[C@@H]14`, the result in assay [1], in assay [2], in [5], in assay [9], in [10] and in assay [11] was inactive. Moreover, the result in assay [12] was inactive. In addition, in [13], the activity change, negative = inhibition is 1.56% (inactive). In addition, the max response in [13] (setting [20]) was -17.1%; in [13] (setting [21]) it was -16.8%. In addition, the Potency entry in [14], in assay [3], in assay [4], in assay [15], in assay [6] and in assay [7] was “inactive” in each case. The Potency entry in assay [8] is “inactive”.
With `CN1C[C@@H](CS(=O)(=O)N(C)C)C[C@@H]2c3cccc4c3c(cn4C)C[C@H]21`, the compound was called inactive in [1], in assay [2], in assay [5], in [9], in assay [10] and in assay [11]. Moreover, the compound was called inactive in assay [12]. Besides, the Potency result in assay [14], in [3], in assay [15] and in [6] was “inactive” each time.
For the compound `COc1cc(C=C(C#N)C#N)cc(O)c1O`, the outcome in [1], in assay [2], in assay [5], in [9], in assay [10] and in [11] was inactive. In assay [12], the result was inactive. In assay [13], the activity change, negative = inhibition was -2.14% (inactive). Also, the max response in [13] (setting [20]) was found to be 23.5%; in assay [13] (setting [21]), 22.3%. Moreover, the Potency entry in assay [14], in assay [3], in assay [15], in assay [6] and in assay [7] was “inactive” each time. The Potency in assay [8] was 39.8 µM (active).
Turning to `CCN(CC)C(=O)N[C@@H]1C[C@@H]2c3cccc4[nH]cc(c34)C[C@H]2N(C)C1`, the outcome in assay [1], in [2], in assay [5], in assay [9], in assay [10] and in assay [11] was inactive. In assay [12], the compound was called inactive. Further, the activity change, negative = inhibition in assay [13] was -3.98% (inactive). In addition, the max response in assay [13] (setting [20]) came out at 28.2%; in assay [13] (setting [21]) it was 24%. Further, the Potency result in assay [14], in [15] and in [6] was “inactive” throughout. Besides, in [7], the Potency is 1.17 µM (active).
With `CCCN1CCCC(c2cccc(O)c2)C1` (stereo not given), the compound was called inactive in [1], in assay [2], in assay [5], in assay [9], in assay [10] and in assay [11]. Moreover, in assay [12], the compound was classed as inactive. Further, the Potency result in [14], in [3], in assay [4], in [15], in assay [6] and in [7] was “inactive” each time. In [8], the Potency entry is “inactive”.
Regarding `COC(=O)C(N)CCCN=C(N)N[N+](=O)[O-]` (stereo not given), the result in assay [1], in assay [2], in [5], in [9], in assay [10] and in assay [11] was inactive. For the same compound, the call in [12] was inactive. Moreover, the Potency entry in [14], in [4], in assay [15], in assay [6], in assay [7] and in [8] was “inactive” each time.
For `CC[C@H]1OC(=O)C[C@@H](O)[C@H](C)[C@@H](OC2OC(C)C(O)C(N(C)C)C2O)[C@@H](CCN2CCCCC2)C[C@@H](C)C(=O)/C=C/C(C)=C/[C@@H]1CN1CCCCC1` (stereo not given in full), the Potency result in assay [16], in [17], in assay [18] and in [19] was “inactive” in each case.
As to `COc1ccc2c3c1O[C@H]1C(=O)CC[C@@]4(O)C(C2)N(CC2CC2)CCC314` (stereo not given in full), the result in assay [1], in assay [2], in assay [5], in [9], in [10] and in assay [11] was inactive. Moreover, in [12], the compound was classed as inactive. In addition, the Potency entry in assay [14], in [3], in assay [4], in assay [15], in assay [6] and in assay [7] was “inactive” throughout. Besides, in assay [8], the Potency entry is “inactive”.
In the case of `COc1cc(C[C@@H](C)N)c(OC)cc1I`, the compound was called inactive in assay [1], in [2], in assay [5], in assay [9], in assay [10] and in [11]. Besides, the compound was classed as inactive in [12]. For the same compound, the Potency entry in [14], in assay [3], in [4], in assay [15], in assay [6] and in assay [7] was “inactive” in each case. The Potency result in assay [8] was “inactive”.
As to `CCCC[N+]1(C)C2CC(OC(=O)C(CO)c3ccccc3)CC1C1OC12` (stereo not given), the call in assay [1], in assay [2], in assay [5], in [9], in assay [10] and in assay [11] was inactive. Besides, the outcome in assay [12] was inactive. Moreover, the Potency entry in assay [14], in [3], in [4], in assay [15], in assay [6] and in assay [7] was “inactive” each time. The Potency result in assay [8] is “inactive”.
In the case of `C=CCN1CC[C@@]2(C)c3cc(O)ccc3CC1[C@@H]2C`, the compound was classed as inactive in [1], in assay [2], in assay [5], in [9], in assay [10] and in assay [11]. Further, the call in assay [12] was inactive. For the same compound, the activity change, negative = inhibition in assay [13] was -0.315% (inactive). Besides, the max response in assay [13] (setting [20]) stood at 26.7%; in assay [13] (setting [21]), 28.1%. In addition, the Potency result in [14], in assay [3], in assay [15], in [6], in assay [7] and in assay [8] was “inactive” throughout. For the same compound, the Potency in assay [4] was 12.6 µM (active).
